Reference: the supplement of paper PMC8773631
“And” between values parts separate entries of the source, which are not always exact repeats. Equal values may be shown once. Where a name gives a salt, the structure may show the parent alone. ± gives the uncertainty stated by the source.

system: NCC-MFS5-C1; assay: cell viability relative to DMSO control; higher = less growth inhibition; conditions: 10 µM; treatment time: 3 days
Experimental: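 NCC-MFS5-C1 myxofibrosarcoma cells (1x10^4 per well, 384-well) were treated on day 2 with 10 µM of each drug. On day 5, viability was read by CCK-8 absorbance at 450 nm and normalised to the DMSO control (%), n = 2.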

`CCN1CCN(c2ccc(Nc3cc(N(C)C(=O)Nc4c(Cl)c(OC)cc(OC)c4Cl)ncn3)cc2)CC1` and `Cc1nc(Nc2ncc(C(=O)Nc3c(C)cccc3Cl)s2)cc(N2CCN(CCO)CC2)n1` [Dasatinib Monohydrate] are within error of each other in cell viability: 59.8 ± 5.6% for the first, 60.9 ± 3.2% for the second.

First: C[C@@H]1CCN(C(=O)CC#N)C[C@@H]1N(C)c1ncnc2[nH]ccc12
Second: CN(C)C/C=C/C(=O)Nc1cc2c(Nc3ccc(F)c(Cl)c3)ncnc2cc1O[C@H]1CCOC1 [Afatinib (BIBW2992)]
The cell viability of the first is higher: 79.5 ± 2.5% for the first, 9.65 ± 4.3% for the second.

`CCN(CC)CCOc1ccc(C(=C(Cl)c2ccccc2)c2ccccc2)cc1` [Clomifene citrate] and `COC(=O)N[C@H](C(=O)N[C@@H](Cc1ccccc1)[C@@H](O)CN(Cc1ccc(-c2ccccn2)cc1)NC(=O)[C@@H](NC(=O)OC)C(C)(C)C)C(C)(C)C` [Atazanavir Sulfate] are within error of each other in cell viability: 85.1 ± 8.8% for the first, 67.8 ± 13% for the second.

First: Nc1ccn([C@@H]2O[C@H](CO)[C@@H](O)C2(F)F)c(=O)n1 [Gemcitabine]
Second: COc1cccc2c1C(=O)c1c(O)c3c(c(O)c1C2=O)C[C@@](O)(C(=O)CO)C[C@@H]3O[C@H]1C[C@H](N)[C@@H](O)[C@H](C)O1 [Epirubicin HCl]
The cell viability of the first is higher: 91 ± 2.9% for the first, 45.5 ± 1% for the second.

First: CC(C)c1nc(CN(C)C(=O)N[C@@H](CCN2CCOCC2)C(=O)N[C@H](CC[C@H](Cc2ccccc2)NC(=O)OCc2cncs2)Cc2ccccc2)cs1 [Cobicistat (GS-9350)]
Second: CC(C)(C)c1cc(NC(=O)Nc2ccc(-c3cn4c(n3)sc3cc(OCCN5CCOCC5)ccc34)cc2)no1 [Quizartinib (AC220)]
The cell viability of the first is higher: 61.5 ± 0.43% for the first, 57.8 ± 2.7% for the second.

`CN1CCN(c2ccc(C(=O)Nc3n[nH]c4ccc(Cc5cc(F)cc(F)c5)cc34)c(NC3CCOCC3)c2)CC1` [Entrectinib (RXDX-101)] and `COc1cc2c(Oc3ccc(NC(=O)C4(C(=O)Nc5ccc(F)cc5)CC4)cc3F)ccnc2cc1OCCCN1CCOCC1` are within error of each other in cell viability: 14.7 ± 15% for the first, 7.35 ± 2% for the second.

`CN(C)/N=N/c1[nH]cnc1C(N)=O` [Dacarbazine] and `CC(=O)OCC(CCn1cnc2cnc(N)nc21)COC(C)=O` [Famciclovir] are within error of each other in cell viability: 82 ± 1.7% for the first, 80.4 ± 5.5% for the second.

Compared with `CO[C@H]1C[C@@H]2CC[C@@H](C)[C@@](O)(O2)C(=O)C(=O)N2CCCC[C@H]2C(=O)O[C@H]([C@H](C)C[C@@H]2CC[C@@H](OCCO)[C@H](OC)C2)CC(=O)[C@H](C)/C=C(\C)[C@@H](O)[C@@H](OC)C(=O)[C@H](C)C[C@H](C)/C=C/C=C/C=C/1C` [Everolimus (RAD001)], `CC(=O)OCC(=O)[C@@]1(O)CC[C@H]2[C@@H]3CCC4=CC(=O)CC[C@]4(C)[C@H]3C(=O)C[C@@]21C` [Cortisone acetate] is higher in cell viability: 64.9 ± 4.7% for the first, 90.9 ± 9.9% for the second.

First: COc1cc(OC)cc(N(CCNC(C)C)c2ccc3ncc(-c4cnn(C)c4)nc3c2)c1 [Erdafitinib]
Second: C=CC(=O)Nc1cc(Nc2nccc(-c3cn(C)c4ccccc34)n2)c(OC)cc1N(C)CCN(C)C [Osimertinib (AZD9291)]
The cell viability of the first is higher: 33.1 ± 2% for the first, 2.66 ± 0.22% for the second.

`CNNCc1ccc(C(=O)NC(C)C)cc1` [Procarbazine HCl] and `CNC(=O)c1ccc(-c2cnc3ncc(Cc4ccc5ncccc5c4)n3n2)cc1F` are within error of each other in cell viability: 94.3 ± 7.5% for the first, 80.9 ± 7.9% for the second.

`CCCS(=O)(=O)Nc1ccc(F)c(C(=O)c2c[nH]c3ncc(-c4ccc(Cl)cc4)cc23)c1F` [Vemurafenib (PLX4032, RG7204)] and `CNC(=O)c1cc(Oc2ccc(NC(=O)Nc3ccc(Cl)c(C(F)(F)F)c3)c(F)c2)ccn1` [Regorafenib (BAY 73-4506)] are within error of each other in cell viability: 76 ± 3.5% for the first, 85.6 ± 6.8% for the second.

First: O=c1c(-c2ccc(O)cc2)coc2cc(O)cc(O)c12 [Genistein]
Second: CC1=C(CC(=O)O)c2cc(F)ccc2/C1=C\c1ccc([S+](C)[O-])cc1 (centres undefined) [Sulindac]
The cell viability of the first is lower: 81.4 ± 10% for the first, 103.76 ± 0.032% for the second.

Compared with `COc1c2occc2cc2ccc(=O)oc12` [Methoxsalen], `Cc1nc(Nc2ncc(C(=O)Nc3c(C)cccc3Cl)s2)cc(N2CCN(CCO)CC2)n1` [Dasatinib] is lower in cell viability: 116 ± 22% for the first, 55.3 ± 5.5% for the second.

`CCN1CCN(Cc2ccc(Nc3ncc(F)c(-c4cc(F)c5nc(C)n(C(C)C)c5c4)n3)nc2)CC1` [Abemaciclib mesylate] and `O=c1[nH]cc(F)c(=O)[nH]1` [Fluorouracil (5-Fluoracil, 5-FU)] are within error of each other in cell viability: 84.2 ± 9% for the first, 78.9 ± 19% for the second.

`CC(=O)c1c(C)c2cnc(Nc3ccc(N4CCNCC4)cn3)nc2n(C2CCCC2)c1=O` was tested, and the cell viability was 50.3% and 42.8%.
